TGFb inhibitor = blocks TGF-b signaling. HepG2 CAGA-GFP TGF-b/SMAD3 reporter, GFP fluorescence, 18 h; TGF-beta stimulated, 500 pg/mL final. Potency, µM (doses to about 46.1 µM), inactives show at the top dose activity, negative = inhibition, actives largely listed as inhibitors. 410,000 tested, 1.2% active. AID 588855; note: potency is the fitted concentration of half-maximal effect; % is set by controls: 0 for no effect and ±100 for the full control effect; nearly all actives have a fitted effect of over 65% in size
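TGF-beta reporter screen: HEPG2 CAGA-GFP, 1% FBS, 500 pg/mL TGF-beta final, 18 h; per-cell GFP summed per well; curves fitted and categorized by class.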
HepG2 viability = counter-screen for TGF-b inhibitors: cytotoxicity in HepG2 cells. HepG2 CAGA-GFP viability, ATP luminescence, 18 h. Potency, µM (highest dose often 46.1 µM), for inactives: at the top dose activity change, negative = cytotoxicity, most hits filed as cytotoxic. 410,000 tested, 0.76% active. AID 588856; note: potency is the fitted concentration of half-maximal effect
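CellTiter-Glo luminescence gave cytotoxicity after 18 hours at 37 degrees C. The cells were HepG2 CAGA-GFP in 1% FBS DMEM, stimulated with 500 pg/mL TGF-beta after compound addition. %Activity was normalised to no-cell wells (complete cell-killing) and DMSO (no toxicity), and curves were fitted and classified.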
TDP1 cell noCPT = qHTS for Inhibitors of human tyrosyl-DNA phosphodiesterase 1 (TDP1): qHTS in cells in absence of CPT; DT40 Tdp1-/- hTDP1 cells, no CPT, ATP luminescence, 48 h; Potency, µM (titrated, usually from 46.2 µM), for inactives: top-dose activity change, negative = growth inhibition, hits mostly inhibitors; 420,000 tested, 15% active; AID 686978, 2013; note: potency is the fitted concentration of half-maximal effect; % is set by controls: 0 for no effect and ±100 for the full control effect; nearly all actives have a fitted effect of over 55% in size
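Camptothecin absent (DMSO only). Human TDP1-complemented DT40 knockout cells, 400 cells/well, 37 °C for minimum 48 hr; ATP measured via CellTiter-Glo, 30 min dark incubation, luminescence.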
IL-1B inflam inh = inhibitors of inflammasome signaling (IL-1 beta secretion); THP-1 LPS/ATP IL-1B secretion, AlphaLISA, 16 h; stronger effect = lower value; activity change, % at 57.5 µM; 360,000 tested, 4.7% active; AID 743279; in the data active = activity change below about -50%; inconclusive = mostly about -30% to -49%; note: % is set by controls: 0 for no effect and ±100 for the full control effect
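THP-1 cells pretreated 1 hr with compounds (up to 57.5 uM final), then stimulated with LPS (250 ng/mL final) plus ATP (1.25 mM final); secreted IL-1B measured by AlphaLISA after 16 hr, decreased signal indicating inhibition.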
TDP1 inh = TDP1 (human) enzyme inhibition. Q9NUW8. recombinant TDP1, AlphaScreen DNA substrate cleavage. Potency, µM (top dose mostly 130 µM), without a hit: at the top dose activity change, negative = inhibition, most hits filed as inhibitors. 350,000 tested, 0.28% active; note: potency is the fitted concentration of half-maximal effect; % is set by controls: 0 for no effect and ±100 for the full control effect; nearly all actives have a fitted effect of over 40% in size
Target sequence (Q9NUW8 whole entry, looked up): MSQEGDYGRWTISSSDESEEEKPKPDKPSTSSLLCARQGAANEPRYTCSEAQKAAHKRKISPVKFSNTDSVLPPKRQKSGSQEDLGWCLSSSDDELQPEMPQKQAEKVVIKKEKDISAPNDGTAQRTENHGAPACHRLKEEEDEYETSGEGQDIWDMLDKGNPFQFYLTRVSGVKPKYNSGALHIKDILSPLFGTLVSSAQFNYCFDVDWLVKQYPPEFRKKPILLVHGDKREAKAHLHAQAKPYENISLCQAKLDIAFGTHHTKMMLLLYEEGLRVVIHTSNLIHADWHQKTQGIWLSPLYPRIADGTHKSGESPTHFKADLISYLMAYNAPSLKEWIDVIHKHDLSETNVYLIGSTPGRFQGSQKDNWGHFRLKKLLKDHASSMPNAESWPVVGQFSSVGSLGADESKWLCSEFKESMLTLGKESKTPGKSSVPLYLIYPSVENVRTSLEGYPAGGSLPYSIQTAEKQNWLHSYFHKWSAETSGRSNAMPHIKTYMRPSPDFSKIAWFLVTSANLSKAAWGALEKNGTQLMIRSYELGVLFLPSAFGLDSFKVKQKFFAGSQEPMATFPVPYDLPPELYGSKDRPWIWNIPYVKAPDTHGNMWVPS
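Recombinant E. coli-expressed Tdp1 (1 nM) preincubated with compound 15 min at RT, then 5'-biotin/3'-phosphotyrosine-FITC DNA substrate (15 nM) added for 5 min. AlphaScreen beads (10 ug/ml) added, 10 min RT; tyrosine-FITC cleavage read as signal loss.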
TDP1 cell CPT = DT40-hTDP1 cell growth loss with CPT. chicken DT40 Tdp1-/-;hTDP1 cells + 20 nM CPT, ATP luminescence, 48 h. Potency, µM (series often up to 46.2 µM), for the others: top-dose activity change, negative = growth inhibition, hits mostly inhibitors. 420,000 tested, 12% active; note: potency is the fitted concentration of half-maximal effect; % is set by controls: 0 for no effect and ±100 for the full control effect; nearly all actives have a fitted effect of over 55% in size
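Chicken DT40 Tdp1-/- cells complemented with human TDP1, 400 cells/well, exposed to compounds plus 20 nM camptothecin for at least 48 h at 37 C; viability read as ATP content by CellTiter-Glo luminescence.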
The depositor's hits bear a star; ? = inconclusive; . = not tested or not shown; ! = not confirmed by another sample. Shown are actives, neighbours in structure and some others; about 18% of the full set was active somewhere. Unless noted, calls come from the whole dose curve; as a rule, active = well fitted curve in the direction sought with a large enough effect; inconclusive = small, poorly fitted or top-dose-only effect, or another doubt; inactive = no such curve, though single readings can be large; an effect the other way counts as inactive or inconclusive.

SMILES | TGFb inhibitor | HepG2 viability | TDP1 cell noCPT | IL-1B inflam inh | TDP1 inh | TDP1 cell CPT
C/C(=N\Nc1cccc2cccnc12)c1ccccn1 | ? | -57.5% | 0.92µM* | 30.8 | 8.8% | 0.731µM*
COc1ccc(C2CC(c3ccccc3)=NN2c2ccc(S(N)(=O)=O)cc2)cc1 (centres undefined) | ? | -43.9% | ? | ? | . | -13.3%
CCN(CCCNC(=O)c1cc(Nc2ccc(OC)cc2OC)nc2ccccc12)c1cccc(C)c1 | ? | -21.7% | 14.6µM* | . | 7.0% | 20.6µM*
CSc1ccc(CCNC(=O)c2ccc(CS(=O)Cc3ccc(Cl)cc3)o2)cc1 (centres undefined) | ? | -4.5% | 20.6µM* | ? | 6.6% | ?
CC(=O)Nc1ccc(NC(=S)NC(=O)/C=C/c2ccco2)cc1 | 4.6% | 3.2% | ? | 31.5 | . | ?
CC(=O)c1ccc(N2CCN(C(=O)C3CCN(S(=O)(=O)c4cn(C)cn4)CC3)CC2)cc1 | 0.2% | -1.0% | -9.2% | . | -6.2% | -11.7%
CCc1nc2c(OCC(N)=O)cccn2c1N(C)C(=O)c1cccs1 | 35.3% | 9.1% | -4.8% | 42.0 | . | -6.4%
O=C(Nc1cccc(C(=O)OCc2cc(=O)n3c4c(sc3n2)CCCC4)c1)c1cccc(Cl)c1 | 10.5% | 6.8% | ? | . | 1.2% | -20.2%
CCc1cccc(NC(=O)C(NC(=O)C2CCCCC2)C(C)C)c1 (centres undefined) | -0.9% | -42.9% | -24.4% | -5.6 | 2.5% | -13.0%
CC(C)NC(=O)Nc1ccc2c(c1)C(=O)N([C@H](C)CO)C[C@H](C)[C@@H](CN(C)Cc1ccc(C(F)(F)F)cc1)OCCCC[C@H](C)O2 | 15.8µM* | -35.9% | ? | ? | . | 20.6µM*
CN1CCC(N(C)S(=O)(=O)c2ccc(NC(=O)COc3cccc(C(F)(F)F)c3)cc2)CC1 | 2.4% | -31.9% | ? | -52.7* | 0.3% | ?
O=c1c(N2CCN(c3ccc(F)cc3)CC2)csc2ccc(F)cc12 | -18.0% | -21.7% | ? | . | 4.1% | 18.4µM*
CCOC(=O)C1CCN(C(=O)CCc2nnc3ccc(N4CCC(C)CC4)nn23)CC1 | 9.7% | -0.3% | ? | 0.0 | 3.6% | 18.4µM*
COc1ccc(OC)c(NC(=O)COC(=O)c2n[nH]c3ccccc23)c1 | 22.9% | 1.2% | 16.4µM* | -2.8 | 5.3% | 20.6µM*
O=c1[nH]nc(SC2CCCCC2)c(=O)[nH]1 | -15.6% | 3.6% | -10.5% | -2.2 | . | -23.4%
COCCCNC(=S)Nc1c(C)cc(C)cc1C | -5.4% | -3.4% | 5.2% | 23.4 | . | 5.1%
CCN(CC(=O)Nc1c(F)cccc1F)C(=O)c1ccc2c(c1)OCO2 | 16.6% | 4.8% | -6.2% | -6.2 | 2.0% | -2.7%
COc1ccc(/C=C2\SC(=O)N(CC(=O)Nc3ccc(F)cc3)C2=O)cc1O | ? | -16.0% | 14.6µM* | ? | 3.2% | ?
Cc1ccsc1CNC(=O)C1(C)CCCN1CC(C)C (centres undefined) | 6.3% | -14.9% | ? | 11.1 | . | 14.6µM*
Cc1ccc(S(=O)(=O)N2CCN(C3CCN(Cc4ccccc4)CC3)CC2)cc1 | -27.4% | -2.5% | ? | 7.9 | 0.0% | -22.9%

Source: PubChem (National Center for Advancing Translational Sciences (NCATS))
